The values that follow come from PubChem BioAssay AID504537 (National Center for Advancing Translational Sciences (NCATS), 2011).

Results filed as inconclusive are left out. The source made the active and inactive calls. No rule for the calls is given here.

For this assay, the target named is Histone-lysine N-methyltransferase 2A (Homo sapiens) (UniProt Q03164). The assay can be described thus: Inhibitor SAR for Compounds Targeting the Menin-MLL Interaction in MLL Related Leukemias: Competition With Fluorescein Labeled MLL-derived Peptide. As to conditions: Menin-MLL fluorescein peptide fluorescence polarization competition. An excerpt: qHTS Assay for Inhibitors Targeting the Menin-MLL Interaction in MLL Related Leukemias NIH Chemical Genomics Center [NCGC] NIH Molecular Libraries Probe Centers Network [MLPCN] MLPCN Grant: MH084875-01A1 Assay Submitter (PI): Jolanta Grembecka, Tomasz Cierpicki, University of Virginia Translocations of the MLL (Mixed Lineage Leukemia) gene are frequently found in human leukemias affecting both children and adults. Fusion of MLL to one of more than 60 genes results in generation of oncogenic proteins upregulating Hox genes, which are vital to blood cell development. Patients harboring fusion of the MLL gene suffer from aggressive leukemias and respond poorly to available therapies. All of the oncogenic fusion proteins have a preserved N-terminal fragment of MLL that has been identified to interact with menin. It has been recently discovered that association with menin is critical to the leukemogenic activity of the MLL fusion oncoproteins. Selective targeting of the menin-MLL interaction could provide an attractive therapeutic approach to develop novel drugs for MLL-related leukemias. Small molecules blocking the menin-MLL interaction should reverse the oncogenic potential of MLL fusion proteins. We have developed and optimized a fluorescence polarization-based assay for the identification of Menin-MLL inhibitors. The assay was run employing two different MLL-derived peptides. The present assay uses a 12 amino acid peptide labeled with fluorescein at its N-terminus. This peptide consists of the menin high affinity binding motif from MLL and is potently bound by menin. Another peptide with a mutated sequence, labeled with Texas Red, was used in parallel as a less stringent screen for inhibitors. The present assay was run to characterize initial structure activity relationships.
Sequence of Histone-lysine N-methyltransferase 2A (Homo sapiens) (Q03164 whole entry, looked up, the tested form may be a part): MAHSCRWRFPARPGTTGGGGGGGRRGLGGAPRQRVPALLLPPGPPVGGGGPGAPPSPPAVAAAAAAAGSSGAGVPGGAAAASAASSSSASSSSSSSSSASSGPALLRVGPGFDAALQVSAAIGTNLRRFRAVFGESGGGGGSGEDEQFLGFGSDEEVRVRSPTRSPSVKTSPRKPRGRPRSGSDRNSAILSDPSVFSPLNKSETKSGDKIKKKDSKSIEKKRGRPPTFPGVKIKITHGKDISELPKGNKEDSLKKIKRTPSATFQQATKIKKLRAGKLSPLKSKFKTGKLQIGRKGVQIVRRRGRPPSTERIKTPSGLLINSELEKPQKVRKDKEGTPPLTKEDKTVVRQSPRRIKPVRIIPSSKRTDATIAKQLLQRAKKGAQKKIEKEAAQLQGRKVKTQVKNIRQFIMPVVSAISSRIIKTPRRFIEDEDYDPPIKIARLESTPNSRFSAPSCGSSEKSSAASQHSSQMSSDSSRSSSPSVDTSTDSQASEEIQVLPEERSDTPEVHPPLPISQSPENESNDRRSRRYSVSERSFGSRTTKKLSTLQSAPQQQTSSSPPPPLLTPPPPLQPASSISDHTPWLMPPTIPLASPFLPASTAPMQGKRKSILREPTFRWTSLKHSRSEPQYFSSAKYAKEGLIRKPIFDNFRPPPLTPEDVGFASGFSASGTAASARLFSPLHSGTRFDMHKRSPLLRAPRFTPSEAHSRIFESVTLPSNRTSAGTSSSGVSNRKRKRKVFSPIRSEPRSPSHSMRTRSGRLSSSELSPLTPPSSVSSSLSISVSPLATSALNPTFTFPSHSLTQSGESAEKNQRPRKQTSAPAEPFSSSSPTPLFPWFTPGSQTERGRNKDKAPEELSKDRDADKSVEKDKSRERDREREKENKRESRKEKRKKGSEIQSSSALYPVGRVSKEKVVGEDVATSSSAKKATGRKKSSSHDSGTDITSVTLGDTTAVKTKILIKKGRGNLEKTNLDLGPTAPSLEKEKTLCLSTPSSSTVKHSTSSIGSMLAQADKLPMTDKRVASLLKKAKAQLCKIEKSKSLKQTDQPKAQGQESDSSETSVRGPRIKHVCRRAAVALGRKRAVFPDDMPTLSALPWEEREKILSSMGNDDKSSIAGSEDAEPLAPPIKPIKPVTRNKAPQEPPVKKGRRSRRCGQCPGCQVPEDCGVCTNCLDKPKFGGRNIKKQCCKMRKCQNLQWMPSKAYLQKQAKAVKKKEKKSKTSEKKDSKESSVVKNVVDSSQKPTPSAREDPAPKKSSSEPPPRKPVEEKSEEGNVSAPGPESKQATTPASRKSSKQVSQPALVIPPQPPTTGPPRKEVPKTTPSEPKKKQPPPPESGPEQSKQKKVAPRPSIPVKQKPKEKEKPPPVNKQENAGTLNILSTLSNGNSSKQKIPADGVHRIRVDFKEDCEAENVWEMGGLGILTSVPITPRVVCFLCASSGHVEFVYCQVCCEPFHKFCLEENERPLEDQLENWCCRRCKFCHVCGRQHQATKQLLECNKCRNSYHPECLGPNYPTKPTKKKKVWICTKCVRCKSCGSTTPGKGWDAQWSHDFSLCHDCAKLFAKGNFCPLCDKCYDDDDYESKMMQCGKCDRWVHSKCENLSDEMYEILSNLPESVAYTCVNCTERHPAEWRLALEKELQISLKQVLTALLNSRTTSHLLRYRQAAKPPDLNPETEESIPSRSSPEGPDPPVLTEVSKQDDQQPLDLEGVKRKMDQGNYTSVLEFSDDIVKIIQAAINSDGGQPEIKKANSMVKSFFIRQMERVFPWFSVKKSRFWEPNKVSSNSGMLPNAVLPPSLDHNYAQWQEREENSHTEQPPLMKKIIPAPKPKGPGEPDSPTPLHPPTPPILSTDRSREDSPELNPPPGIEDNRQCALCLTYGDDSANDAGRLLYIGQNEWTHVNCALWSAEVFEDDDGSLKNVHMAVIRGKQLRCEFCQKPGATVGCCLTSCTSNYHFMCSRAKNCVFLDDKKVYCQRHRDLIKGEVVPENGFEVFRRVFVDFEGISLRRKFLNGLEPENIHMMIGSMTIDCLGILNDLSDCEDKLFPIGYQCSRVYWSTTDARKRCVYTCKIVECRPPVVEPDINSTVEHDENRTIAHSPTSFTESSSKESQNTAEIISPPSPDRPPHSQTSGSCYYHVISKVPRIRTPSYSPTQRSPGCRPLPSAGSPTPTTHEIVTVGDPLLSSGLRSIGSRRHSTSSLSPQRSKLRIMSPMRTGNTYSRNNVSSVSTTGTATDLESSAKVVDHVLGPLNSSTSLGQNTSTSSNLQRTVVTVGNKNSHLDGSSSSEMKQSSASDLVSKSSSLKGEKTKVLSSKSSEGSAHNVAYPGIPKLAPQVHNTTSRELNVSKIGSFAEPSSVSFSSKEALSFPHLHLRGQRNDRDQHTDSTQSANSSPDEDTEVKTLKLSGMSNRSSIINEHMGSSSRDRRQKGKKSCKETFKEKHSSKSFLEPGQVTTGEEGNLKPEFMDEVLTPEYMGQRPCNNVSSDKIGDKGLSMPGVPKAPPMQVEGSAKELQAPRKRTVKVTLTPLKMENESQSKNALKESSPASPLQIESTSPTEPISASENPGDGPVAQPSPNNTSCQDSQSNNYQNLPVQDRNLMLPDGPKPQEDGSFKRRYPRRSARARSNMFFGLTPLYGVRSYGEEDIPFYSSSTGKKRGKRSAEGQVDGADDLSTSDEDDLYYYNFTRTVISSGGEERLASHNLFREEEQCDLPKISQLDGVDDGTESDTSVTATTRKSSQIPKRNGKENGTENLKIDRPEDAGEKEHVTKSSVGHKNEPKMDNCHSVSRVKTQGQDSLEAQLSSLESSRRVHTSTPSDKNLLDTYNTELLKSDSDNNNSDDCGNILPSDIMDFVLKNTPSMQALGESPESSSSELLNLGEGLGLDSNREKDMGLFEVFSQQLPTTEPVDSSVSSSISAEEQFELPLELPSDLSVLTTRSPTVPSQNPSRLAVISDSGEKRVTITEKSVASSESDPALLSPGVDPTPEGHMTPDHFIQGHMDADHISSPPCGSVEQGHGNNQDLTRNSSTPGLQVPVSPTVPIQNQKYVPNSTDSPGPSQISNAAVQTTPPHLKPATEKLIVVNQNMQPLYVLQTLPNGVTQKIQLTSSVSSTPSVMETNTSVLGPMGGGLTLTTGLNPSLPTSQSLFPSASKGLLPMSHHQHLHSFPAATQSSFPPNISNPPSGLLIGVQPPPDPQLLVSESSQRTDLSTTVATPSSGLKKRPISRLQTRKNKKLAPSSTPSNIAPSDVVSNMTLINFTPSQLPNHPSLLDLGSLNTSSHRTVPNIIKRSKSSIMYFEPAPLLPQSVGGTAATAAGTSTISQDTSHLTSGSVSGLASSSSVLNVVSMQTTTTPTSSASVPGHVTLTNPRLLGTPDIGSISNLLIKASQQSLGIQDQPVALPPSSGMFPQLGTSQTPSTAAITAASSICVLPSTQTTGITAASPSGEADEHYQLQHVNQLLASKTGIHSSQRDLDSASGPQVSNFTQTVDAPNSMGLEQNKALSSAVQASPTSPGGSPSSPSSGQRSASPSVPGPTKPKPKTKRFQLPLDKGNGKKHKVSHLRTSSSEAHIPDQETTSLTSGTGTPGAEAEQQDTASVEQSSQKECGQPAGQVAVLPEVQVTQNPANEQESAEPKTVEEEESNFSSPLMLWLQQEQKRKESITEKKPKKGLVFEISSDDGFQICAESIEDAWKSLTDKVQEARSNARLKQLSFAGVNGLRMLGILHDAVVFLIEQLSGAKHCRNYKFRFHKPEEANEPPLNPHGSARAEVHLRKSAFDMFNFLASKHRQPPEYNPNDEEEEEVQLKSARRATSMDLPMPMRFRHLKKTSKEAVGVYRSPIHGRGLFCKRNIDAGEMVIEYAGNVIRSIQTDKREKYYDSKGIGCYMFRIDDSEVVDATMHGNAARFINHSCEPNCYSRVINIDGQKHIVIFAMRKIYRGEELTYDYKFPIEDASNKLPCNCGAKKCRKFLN
The Menin protein, the MLL-wild type (w.t.) derived peptide (N-terminal 12 amino acids), the MLL-derived peptide labeled with Texas Red and the MLL-w.t. peptide labeled with Fluorescein were kindly supplied by laboratory of Dr. Jolanta Grembecka, University of Virginia. All protein and peptide solutions were stored in single use aliquots at -80C. The Eu3+ Cyrptate-conjugated mouse monoclonal antibody anti-6 Histidine (Eu3+-AB) and the Streptavidin-XL665 conjugate (XL665) were purchased from Cisbio International (Bedford, MA). All antibody and XL665 conjugate solution stocks were stored in single use aliquots at -20C. The Buffer components for all assays were purchased from Sigma-Aldrich (St. Louis, MO) and Invitrogen (Carlsbad, CA). FP Assay Reagents: 1. FP reaction buffer: 50 mM Tris-HCl pH 7.5, 50 mM NaCl, 1mM DTT. Before use, 0.05% BSA is added. 2. Menin protein, MLL-w.t. labeled with fluorescein, MLL-mutant peptide labeled with texas red. Stored in singe use aliquots at -80C. 3. MLL-w.t. unlabeled peptide as positive control: 10 uM final in FP buffer. FP Assay Procedure: 1. Prepare Menin at 200 nM, MLL-w.t.-fluorescein at 25 nM, and MLL-mutant-texas red at 50 nM mixture in FP buffer. 2. Prepare Menin at 200 nM, MLL-w.t.-fluorescein at 25 nM, MLL-mutant-texas red at 50 nM, and 10 uM MLL-w.t. unlabeled mixture in FP buffer. 3. Prepare MLL-w.t.-fluorescein at 25 nM and MLL-mutant-texas red at 50 nM mixture in FP buffer. 3. Dispense 4 ul per well of reagent in step 1 in columns 2, 4 - 48 in a black 1536 well plate, dispense 4 ul per well of reagents from steps 2 and 3 in columns 1 and 3 respectively. Incubate plate at ambient for 15 minutes. 4. Transfer 23 nl per well of compound to plate and incubate at ambient for 1 hr. 5. Read fluorescence polarization for each label using the PerkinElmer Envision. Envision protocol for fluorescein: FITC FP Dual Enh Mirror, Excitation filter 480, Emission filter (1) P-pol 535, Emission filter (2) S-pol 535 Envision protocol for texas red: FP Dual Enh Mirror, Excitation filter 555, Emission filter (1) P-pol 632, Emission filter (2) S-pol 632
In general terms: Polarisation of emitted light reports the rotation of a fluorescent probe.
For the molecule `CC(C)(C(=O)O)c1ccc(C(O)CCCN2CCC(C(O)(c3ccccc3)c3ccccc3)CC2)cc1` (centres undefined), the outcome is “inactive; no activity up to 2 mm”.

`CC(C)c1ccc(OCCCN2CCC(=C(c3ccccc3)c3ccccc3)CC2)cc1`: the outcome is “inactive; no saturation, 15% inh at 1mm”. For `FC(F)(F)Oc1ccc(OCCCN2CCC(=C(c3ccccc3)c3ccccc3)CC2)cc1`, the outcome was “inactive; no saturation, 12%inh at 2mm”. As to `COc1ccccc1C(=O)Nc1ccnn1C1CCN(CC2CCCCC2)CC1`, the Potency is 42 µM (active).

For `N#Cc1ccc(OCCCN2CCC(C(O)(c3ccccc3)c3ccccc3)CC2)cc1F`, the Potency was 26.5 µM (active). On to `Cc1ccc(OCCCN2CCC(=C(c3ccccc3)c3ccccc3)CC2)cc1`, for which the outcome is “inactive; no saturation, 25% inh at 2mm”. On to `NCc1ccc(OCCCN2CCC(C(O)(c3ccccc3)c3ccccc3)CC2)cc1`, for which the Potency was 7.6 µM (active). Turning to `FC(F)(F)Oc1ccc(OCCCN2CCC(C(c3ccccc3)c3ccccc3)CC2)cc1`, the outcome was “inactive; no saturation, 12%inh at 2mm”. Still for that read-out and setting: as for `N#Cc1ccc(COCCN2CCC(C(O)(c3ccccc3)c3ccccc3)CC2)cc1`, the entry is “inactive; no saturation, 50% inh at 1mm”; as for `O=C(O)c1ccc(OCCCN2CCC(C(O)(c3ccccc3)c3ccccc3)CC2)cc1`, “inactive; no saturation, 34% inh. at 1mm”. On to `OC(c1ccccc1)(c1ccccc1)C1CCN(CCCOc2ccc(-n3ccnn3)cc2)CC1`, for which the Potency was 29 µM (active). Take `FC(F)(F)c1ccc(OCCCN2CCC(C(c3ccccc3)c3ccccc3)CC2)cc1`: the outcome was “inactive; no saturation, 36% inh at 2mm”. Same read-out and setting: as for `FC(F)(F)c1ccc(OCCCN2CCC(=C(c3ccccc3)c3ccccc3)CC2)cc1`, the entry is “inactive; no saturation, 25% inh at 2mm”; as for `c1ccc(OCCCN2CCC(=C(c3ccccc3)c3ccccc3)CC2)cc1`, “inactive; no saturation, 42% inh at 2mm”. Still for that read-out and setting: to `OC(c1ccccc1)(c1ccccc1)C1CCN(CCCOc2ccc(-c3nn[nH]n3)cc2)CC1` belongs “inactive; interference with assay at higher dose, inactive up to 100 um”.

For the molecule `OC(c1ccccc1)(c1ccccc1)C1CCN(CCCOc2ccc(C(F)(F)F)cc2)CC1`, the Potency was 52 µM (active). For `N#Cc1ccc(OCCCN2CCC(C(O)(c3ccccc3)C(F)(F)F)CC2)cc1` (centres undefined), the Potency was 31 µM (active). On the same count and under the same terms, to `Nc1ccc(OCCCN2CCC(C(O)(c3ccccc3)c3ccccc3)CC2)cc1` belongs 60.5 µM (active); to `[N-]=[N+]=Nc1ccc(OCCCN2CCC(C(O)(c3ccccc3)c3ccccc3)CC2)cc1`, 58 µM (active).
